Compound activity from PubChem BioAssay.
GLS inh = qHTS for Inhibitors of Glutaminase (GLS). Glutaminase kidney isoform, mitochondrial (Homo sapiens), O94925. 410,000 compounds, 0.21% hits. GLS enzymatic activity, qHTS titration. AID 624170, 2012. Potency, µM (highest dose often 45.5 µM), inactives show at the top dose activity change, negative = inhibition, usual class: inhibitors; also: % is scaled to controls: 0 for no effect and ±100 for the full control effect
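Assay buffer: 45 mM KH2PO4 pH 8.2, 0.02% Tween-20. hKGA acts on L-glutamine (1 mM solution added); product glutamate is reported by an oxidase/peroxidase Amplex Red coupling, with fluorescence taken at baseline and 30 min.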
HP1b binding inh = HTS for Inhibitors of HP1-beta Chromodomain Interactions with Methylated Histone Tails; 390,000 compounds, 0.56% hits; Potency, µM (series often up to 114 µM), for inactives: top-dose activity change, negative = inhibition, usual class: inhibitors; Chromobox protein homolog 1 (Homo sapiens), P83916; AlphaScreen HP1-beta / biotin-H3K9me3 peptide binding; also: nearly all actives have a fitted effect of over 70% in size
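Compound inhibition of the preformed complex between 50 nM HP1-beta and 50 nM biotinylated H3K9me3 peptide was read by AlphaScreen. Buffer was PBS pH 7.4 with 0.01% Tween-20. Incubations ran 30 min at room temperature, with 10 ug/mL donor/acceptor beads.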
BAZ2B inh = qHTS Assay for Inhibitors of BAZ2B; AlphaScreen BAZ2B-H3K14Ac peptide displacement; Potency, µM (top dose mostly 114 µM), without a hit: at the highest dose activity change, negative = inhibition, usual class: inhibitors; AID 504333, 2011; Bromodomain adjacent to zinc finger domain protein 2B (Homo sapiens), Q9UIF8; 360,000 compounds, 4.4% hits; also: % is scaled to controls: 0 for no effect and ±100 for the full control effect; nearly all actives have a fitted effect of over 60% in size
Target sequence (Q9UIF8 whole entry, looked up, the tested form may be a part): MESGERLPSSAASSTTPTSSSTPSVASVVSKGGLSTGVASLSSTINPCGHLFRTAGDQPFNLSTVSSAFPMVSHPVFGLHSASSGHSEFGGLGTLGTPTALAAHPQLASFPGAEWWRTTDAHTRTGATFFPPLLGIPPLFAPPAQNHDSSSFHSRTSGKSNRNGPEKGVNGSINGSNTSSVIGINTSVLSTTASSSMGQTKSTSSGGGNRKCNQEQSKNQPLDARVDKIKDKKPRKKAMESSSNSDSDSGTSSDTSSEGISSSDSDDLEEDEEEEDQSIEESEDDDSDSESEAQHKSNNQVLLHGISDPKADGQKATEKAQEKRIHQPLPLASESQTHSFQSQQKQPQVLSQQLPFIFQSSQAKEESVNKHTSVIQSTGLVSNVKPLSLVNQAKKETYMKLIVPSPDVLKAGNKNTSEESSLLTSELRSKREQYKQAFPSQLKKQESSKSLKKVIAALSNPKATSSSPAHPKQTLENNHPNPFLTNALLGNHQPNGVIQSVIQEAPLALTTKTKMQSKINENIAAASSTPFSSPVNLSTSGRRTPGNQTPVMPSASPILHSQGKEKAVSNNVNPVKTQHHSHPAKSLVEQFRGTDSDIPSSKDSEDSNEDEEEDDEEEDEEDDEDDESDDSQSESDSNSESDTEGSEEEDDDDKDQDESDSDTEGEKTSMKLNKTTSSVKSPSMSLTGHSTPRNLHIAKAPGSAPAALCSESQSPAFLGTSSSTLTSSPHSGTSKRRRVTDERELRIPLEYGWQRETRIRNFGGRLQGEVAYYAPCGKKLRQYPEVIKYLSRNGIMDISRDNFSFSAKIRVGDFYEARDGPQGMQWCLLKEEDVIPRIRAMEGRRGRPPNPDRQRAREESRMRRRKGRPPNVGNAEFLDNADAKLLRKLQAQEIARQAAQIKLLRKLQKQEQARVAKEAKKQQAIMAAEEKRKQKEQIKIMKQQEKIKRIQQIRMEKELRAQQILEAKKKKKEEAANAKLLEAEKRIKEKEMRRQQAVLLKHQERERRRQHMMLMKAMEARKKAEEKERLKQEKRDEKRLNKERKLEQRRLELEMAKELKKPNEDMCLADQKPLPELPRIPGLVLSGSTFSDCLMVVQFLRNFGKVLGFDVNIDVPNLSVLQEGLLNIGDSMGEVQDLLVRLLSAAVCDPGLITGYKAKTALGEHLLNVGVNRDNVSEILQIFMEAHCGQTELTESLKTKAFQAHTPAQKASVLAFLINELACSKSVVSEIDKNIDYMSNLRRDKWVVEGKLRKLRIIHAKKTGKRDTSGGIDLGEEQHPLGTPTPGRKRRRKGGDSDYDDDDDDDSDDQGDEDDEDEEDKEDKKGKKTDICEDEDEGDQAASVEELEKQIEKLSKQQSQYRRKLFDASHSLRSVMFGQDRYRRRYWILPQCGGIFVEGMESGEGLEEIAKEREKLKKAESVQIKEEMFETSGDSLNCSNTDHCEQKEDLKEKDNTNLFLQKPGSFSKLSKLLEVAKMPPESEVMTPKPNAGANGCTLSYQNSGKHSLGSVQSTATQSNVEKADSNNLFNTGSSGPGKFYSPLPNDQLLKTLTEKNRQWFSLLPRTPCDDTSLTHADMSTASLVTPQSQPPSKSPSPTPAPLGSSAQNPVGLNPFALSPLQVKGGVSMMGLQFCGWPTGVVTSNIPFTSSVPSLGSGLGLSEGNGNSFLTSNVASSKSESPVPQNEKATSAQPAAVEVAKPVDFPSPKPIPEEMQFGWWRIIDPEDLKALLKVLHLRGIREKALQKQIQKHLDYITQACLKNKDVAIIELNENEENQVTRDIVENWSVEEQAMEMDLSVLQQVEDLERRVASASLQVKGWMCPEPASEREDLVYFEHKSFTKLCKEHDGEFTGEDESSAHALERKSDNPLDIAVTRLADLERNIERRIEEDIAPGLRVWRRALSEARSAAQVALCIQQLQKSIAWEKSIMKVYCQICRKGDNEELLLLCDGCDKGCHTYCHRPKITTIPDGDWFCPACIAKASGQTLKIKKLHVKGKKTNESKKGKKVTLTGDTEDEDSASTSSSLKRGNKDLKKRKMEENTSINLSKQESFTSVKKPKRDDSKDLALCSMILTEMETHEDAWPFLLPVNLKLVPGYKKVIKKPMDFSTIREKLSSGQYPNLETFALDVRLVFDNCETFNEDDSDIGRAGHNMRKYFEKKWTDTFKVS
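AlphaScreen displacement: compounds (up to 110uM) incubated 30 min at room temperature with a preformed 50 nM BAZ2B/50 nM biotinylated H3K14Ac peptide complex in PBS pH 7.4 with Tween-20. Donor and acceptor beads at 10 ug/mL final added, 20 min light-protected before reading.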
L3MBTL1 inh = qHTS Assay for the Inhibitors of L3MBTL1 | Lethal(3)malignant brain tumor-like protein 1 (Homo sapiens), Q9Y468 | AlphaScreen L3MBTL1–H3K9me1 peptide binding | Potency, µM (titrated, usually from 57.1 µM), without a hit: top-dose activity, negative = inhibition, usual class: inhibitors | 230,000 compounds, 0.66% hits | AID 485360, 2010; also: % is scaled to controls: 0 for no effect and ±100 for the full control effect; nearly all actives have a fitted effect of over 60% in size
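Read-out is AlphaScreen signal from streptavidin donor and nickel chelate acceptor beads (10 ug/mL final each) bridging L3MBTL1 (50 nM) and biotinylated K9-monomethylated H3(1-15) peptide (75 nM), after 30 min compound exposure at room temperature.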
JMJD2A Tudor inh = qHTS Assay for Inhibitors of JMJD2A-Tudor Domain; Lysine-specific demethylase 4A (Homo sapiens), O75164; AlphaScreen JMJD2A-Tudor / H3K4me3 peptide binding; Potency, µM (titrated, usually from 114 µM), for the others: at the highest dose activity change, negative = inhibition, usual class: inhibitors; 390,000 compounds, 4.4% hits; AID 504339, 2011; also: % is scaled to controls: 0 for no effect and ±100 for the full control effect; nearly all actives have a fitted effect of over 50% in size
G9a block = qHTS Assay for Inhibitors of Histone Lysine Methyltransferase G9a; Potency, µM (series often up to 102 µM), for inactives: top-dose activity, negative = inhibition, hits mostly inhibitors; Histone-lysine N-methyltransferase EHMT2 (Homo sapiens), Q96KQ7; 350,000 compounds, 8.8% hits; G9a H3K9 monomethylation, AlphaScreen, 2 h; also: % is scaled to controls: 0 for no effect and ±100 for the full control effect; nearly all actives have a fitted effect of over 75% in size
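AlphaScreen read-out: biotin-H3K9 peptide (500 nM) methylation by 20 nM enzyme with 20 uM SAM, 2 h at room temperature after 15 min compound preincubation; anti-monomethyl H3K9 antibody plus donor/acceptor beads, 10 min dark.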
Active calls of the source: *; ? = inconclusive; . = no result given; ! = a repeat was not active; [ ] = remark or other dose. An excerpt weighted towards active compounds, which were near 10% of everything screened. Calls follow the shape of the dose curve; as a rule, active = well fitted curve in the direction sought with a large enough effect; inconclusive = small, poorly fitted or top-dose-only effect, or another doubt; inactive = no such curve, though single readings can be large; an effect the other way counts as inactive or inconclusive. Potency is read from the fitted curve at half-maximal effect.

SMILES | GLS inh | HP1b binding inh | BAZ2B inh | L3MBTL1 inh | JMJD2A Tudor inh | G9a block
COc1cccc(NC(=O)CCC2CCN(C(=O)c3scnc3C)CC2)c1 | 0% | 18% | -6% | . | -12% | 27%
CC(Sc1nncn1C)C(=O)Nc1ccc2ccccc2c1 (stereo not given) | 0% | 18% | 7% | -10% | -16% | 8.9µM*
Cc1cc(C(=O)CSc2nc(N)cc(N)n2)c(C)n1C1CC1 | -7% | -21% | -25% | . | ? | ?
CC(C)c1nc(SCC(=O)Nc2ccc(N(C)C)cc2)c2ccccc2n1 | 20% | -12% | ? | -4% | ? | 8.9µM*
Cc1cc(C(=O)N/N=C/c2ccc([N+](=O)[O-])cc2)c2ccccc2n1 | -2% | 40% | 28% | -13% | -6% | 14%
COc1ccc(NC(=O)CS(=O)(=O)c2cn(CC(=O)N3CCOCC3)c3ccccc23)cc1OC | -4% | 33% | 1% | . | -22% | 35µM*
Cc1ccc(C(=O)OCC(=O)Nc2sc3c(c2C#N)CCCCC3)cc1NC(=O)c1ccco1 | -12% | 20% | -2% | -5% | -21% | -11%[59 µM]
COC(=O)c1sc2cccc(F)c2c1S(=O)(=O)N1CCN(c2ccc(F)cc2)CC1 | 7% | -5% | -32% | . | -30% | ?
CN(c1ccc(F)cc1)S(=O)(=O)N1CCCC(C(=O)NCCc2ccccc2)C1 (stereo not given) | -2% | 29% | -7% | . | 3% | -22%[59 µM]
Cc1ccc(NC(=S)NCC23C=CC(O2)C2C(=O)N(c4ccc(C)cc4)C(=O)C23)cc1 (stereo not given) | 7% | ? | -27% | -2% | 89µM* | 7.9µM*
COc1ccc(C2=C(N3CCN(c4cc(Cl)ccc4C)CC3)c3ccccc3C2=O)cc1 | -9% | ? | 2.8µM* | . | 6.3µM* | 3.5µM*
CCOc1ccc(CN2CCN(Cc3[nH]c4ccccc4c3C)CC2CCO)cc1 (stereo not given) | 16% | -9% | ? | -2% | ? | 6%[12.7 µM]
COc1c(C)cccc1C(=O)Nc1ccc(OCC(=O)N2CCOCC2)cc1C | 5% | 45% | 56µM* | . | -3% | -7%
CCc1ccc(NCc2cc3cc(OC)c(OC)cc3n(CC(=O)Nc3cc(C)ccc3C)c2=O)cc1 | 11µM* | 16% | -22% | . | -15% | -1%[59 µM]
O=C(NCc1ccc(F)cc1)C1CCN(S(=O)(=O)c2ccc3c(c2)CCCN3C(=O)C2CCC2)CC1 | -5% | 12%[57 µM] | 2% | . | -17% | -4%[59 µM]
C=CCN1CCN(C(c2cc(OC)ccc2OC)c2nnnn2CC2CCCO2)CC1 (stereo not given) | -13% | 9% | . | 11% | -14%[11.4 µM] | 13µM*
O=C(CN1CCCCC1)Nc1ccc(F)c(Cl)c1 | 5% | 21% | 2% | -2% | 5% | 14%
O=C(c1ccccc1)N1CCOC(O)(c2ccccc2)C1c1ccccc1 (stereo not given) | -1% | 40% | . | . | -2% | .
CC(C)C1Cc2c(sc3ncnc(NN)c23)CO1 (stereo not given) | 11µM* | 22% | 28µM* | . | 25µM* | -12%[2.33 µM]
COC(=O)c1ccc(COc2ccccc2/C=N/Nc2cccc(C(=O)O)c2)cc1 | ? | 33% | -37% | -14% | -10% | 25µM*
CN1C(=O)c2oc3ccccc3c(=O)c2C1c1ccccn1 (stereo not given) | 5% | 38% | ? | 6% | 32µM* | 28µM*
O=C(O)c1cc(-c2ccccc2)n(-c2ccc(Cl)cc2Cl)n1 | -4% | 26% | -1% | . | -6% | 11%
CCOc1ccc(C2C(C(=O)c3ccc(C)o3)=C(O)C(=O)N2CCN2CCOCC2)cc1OC (stereo not given) | 2% | 39% | ? | -2% | 28µM* | 18µM*
S=c1[nH]nc(-c2ccco2)n1/N=C/C(Cl)=C/c1ccccc1 | -4% | ? | ? | -11% | ? | 4.5µM*
Cc1nc2ccccc2c(=O)n1-c1ccc(NC(=O)c2ccccc2[N+](=O)[O-])cc1 | -6% | 8% | -10% | . | -15% | 1%[59 µM]
SMILES | GLS inh | HP1b binding inh | BAZ2B inh | L3MBTL1 inh | JMJD2A Tudor inh | G9a block
Cc1cc(C(=O)N/N=C/c2cc(N=Nc3ccccc3)ccc2O)n[nH]1 | 0% | 5% | -32% | -17% | ? | 50µM*
COc1ccccc1CNC(=O)c1cc(S(=O)(=O)N2CCCCCC2)cn1C | 1% | 27%[57 µM] | -16% | . | -22% | 0%[59 µM]
CCN1CCN(CCNC(=O)c2ccc(/C=C3/Sc4ccccc4N(Cc4cccc(Cl)c4)C3=O)cc2)CC1 | ? | ? | -37% | . | 22µM* | 40µM*
Cc1cc(C)c2nc(N(CCN(C)C)C(=O)c3ccc(S(=O)(=O)N(C)CC4CCCO4)cc3)sc2c1 (stereo not given) | 19% | -15% | ? | . | ? | 79µM*
Cc1c(Cl)cccc1NS(=O)(=O)c1cc2c(cc1Cl)CCC(=O)N2 | . | . | . | . | -9% | .
Cc1nc(Nc2ccc(Cl)cc2)c2nnn(Cc3ccccc3)c2n1 | 3% | -6% | 2% | -1% | 18µM* | -4%
CCOc1ccc(-c2cc(NC(=O)Nc3ccc(Cl)cc3)c(C(=O)OC)s2)cc1 | -2% | 30% | -2% | . | 3% | 20%[59 µM]
COc1ccc(Br)cc1/C=N/n1c(-c2ccccc2)n[nH]c1=S | -4% | 30% | -35% | -4% | ? | 3.5µM*
Cc1c(C(=O)Nc2cccc(Cl)c2)sc2nc3n(c(=O)c12)N=C(c1cccc(Br)c1)CS3 | 0% | 10% | -2% | . | -10% | -1%[59 µM]
O=C(CNC(=O)c1ccccc1)OCC(=O)c1cccc2ccccc12 | . | 15%[57 µM] | . | . | -28%[57.1 µM] | .
NNC(=O)[C@@H]1C[C@@H]1c1ccccc1 | 20% | 41% | -10% | 14% | -12% | 1%[59 µM]
CC(=O)Nc1ccc(NC2CCCCC2NS(=O)(=O)c2ccc(Cl)cc2)cc1 (stereo not given) | 15% | 7% | -34% | . | -7% | 40µM*
Cc1ccc(/C=C/C(=O)Nc2cc(S(N)(=O)=O)ccc2O)cc1 | -4% | ? | -31% | 6% | -24% | 8.9µM*
CCOC(=O)c1c(NC(=O)c2ccc(Br)cc2)sc2c1CCCC2 | 2% | ? | 4% | . | -10% | 10µM*
CCOc1ccc(C(=O)NC2CC(=O)N(c3ccc(C)cc3)C2)cc1OCC (stereo not given) | -2% | 16% | 0% | . | -1% | 3%[59 µM]
COCCN1Cc2cccc(C(=O)Nc3ccc(C)cc3C)c2C1=O | -8% | 37% | . | . | -3% | 9%[59 µM]
Cc1[nH][nH]c(=O)c1C(c1cc(Br)ccc1O)c1c(C)[nH][nH]c1=O | 29% | 15% | -1% | . | -17% | ?
COCCNC(=O)C1CCCN(Cc2ccc(-c3ccccc3)cc2)CC1 (stereo not given) | 12% | . | . | . | . | .
